Laboratory results published in paper PMC10812921, “Transcriptional Coactivator BOB1 (OBF1, OCA-B) Modulates the Specificity of DNA Recognition by the POU-Domain Factors OCT1 and OCT2 in a Monomeric Configuration”.

Columns and labels:
[1] = target: POU1 (OCT1 POU domain) (human, UniProt P14859 260-458); assay: EMSA-SELEX-seq; no BOB1; 20 mM Tris-HCl pH 7.6, 140 mM NaCl, 10% glycerol, 0.5 mM EDTA, 0.05% Triton X-100, 0.1 mg/mL BSA, 0.1 mg/mL poly(dI-dC), 5 mM DTT, room temperature, 20 min; high values mean tight binding; details: protein: recombinant; dsDNA, one strand shown
Method in brief: (§1)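 Binding preference is the percentage of sequenced 8-mers matching a motif pattern. Tagged POU-domain proteins expressed in E. coli BL21 were purified under denaturing conditions and renatured. For binding, 30 ng protein met 300 ng of a PCR-amplified double-stranded random 35-nt library, with or without 28 ng coactivator protein, in 20 μL Tris–HCl pH 7.6 binding buffer for 20 min at RT. Complex bands were cut from native 6% PAGE, eluted and PCR-amplified over four rounds, then Illumina-sequenced.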

[2] = target: T1, POU2 (OCT2 POU domain) (human, UniProt P09086 175-386); assay: as above; details: protein: recombinant; dsDNA, one strand shown
T1 sequence: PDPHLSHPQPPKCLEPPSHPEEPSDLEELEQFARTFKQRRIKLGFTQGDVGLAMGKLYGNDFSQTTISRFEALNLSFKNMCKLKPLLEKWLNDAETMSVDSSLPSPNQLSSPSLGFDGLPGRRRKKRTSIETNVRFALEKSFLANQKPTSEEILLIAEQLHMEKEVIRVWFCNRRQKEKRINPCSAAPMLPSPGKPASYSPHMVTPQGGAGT
Method in brief: as §1

[3] = target: POU1 (OCT1 POU domain);BOB1 (OBF1, OCA-B) (human;human, UniProt P14859;Q16633 260-458;1-256, |); assay: EMSA-SELEX-seq; with BOB1 (ternary complex band); 20 mM Tris-HCl pH 7.6, 140 mM NaCl, 10% glycerol, 0.5 mM EDTA, 0.05% Triton X-100, 0.1 mg/mL BSA, 0.1 mg/mL poly(dI-dC), 5 mM DTT, room temperature, 20 min; high values mean tight binding; details: protein: recombinant;recombinant; copies: 1;1; dsDNA, one strand shown
Method in brief: as §1

[4] = target: T2, POU2 (OCT2 POU domain);BOB1 (OBF1, OCA-B) (human;human, UniProt P09086;Q16633 175-386;1-256, |); assay: as above; details: protein: recombinant;recombinant; copies: 1;1; dsDNA, one strand shown
T2 sequence 1: T1 sequence
T2 sequence 2: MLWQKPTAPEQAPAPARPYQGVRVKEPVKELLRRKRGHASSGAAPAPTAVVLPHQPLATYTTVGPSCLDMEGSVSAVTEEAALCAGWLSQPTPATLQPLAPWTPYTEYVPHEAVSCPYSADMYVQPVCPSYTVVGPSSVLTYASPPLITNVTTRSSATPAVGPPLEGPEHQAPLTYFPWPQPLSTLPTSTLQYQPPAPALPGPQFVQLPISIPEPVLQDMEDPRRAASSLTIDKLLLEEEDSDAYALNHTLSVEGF
Method in brief: as §1

Chain of POU1 (OCT1 POU domain) (P14859 260-458): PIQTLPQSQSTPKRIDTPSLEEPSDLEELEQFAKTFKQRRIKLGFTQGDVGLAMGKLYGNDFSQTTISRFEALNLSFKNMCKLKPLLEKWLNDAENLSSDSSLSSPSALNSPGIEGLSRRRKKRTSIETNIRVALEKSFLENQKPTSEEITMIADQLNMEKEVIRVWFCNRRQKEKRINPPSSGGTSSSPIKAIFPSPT

| Sequence | binding signal [1] | binding signal [2] | binding signal [3] | binding signal [4] |
| --- | --- | --- | --- | --- |
| ACTATAAC | 0.0156 % of ANNNNAAN 8-mers | 0.0196 % of ANNNNAAN 8-mers | 0.023 % of ANNNNAAN 8-mers | 0.0239 % of ANNNNAAN 8-mers |
| ACAACAAA | 0.0301 % of ANNNNAAN 8-mers | 0.0265 % of ANNNNAAN 8-mers | 0.0371 % of ANNNNAAN 8-mers | 0.0248 % of ANNNNAAN 8-mers |
| ATGGTAAA | 0.182 % of ANNNNAAN 8-mers | 0.191 % of ANNNNAAN 8-mers | 0.105 % of ANNNNAAN 8-mers | 0.106 % of ANNNNAAN 8-mers |
| AATGAAAT | 0.139 % of ANNNNAAN 8-mers | 0.157 % of ANNNNAAN 8-mers | 0.14 % of ANNNNAAN 8-mers | 0.121 % of ANNNNAAN 8-mers |
| AGTAGAAT | 0.0717 % of ANNNNAAN 8-mers | 0.0892 % of ANNNNAAN 8-mers | 0.0578 % of ANNNNAAN 8-mers | 0.0826 % of ANNNNAAN 8-mers |
| ATGCGAAG | 0.0538 % of ANNNNAAN 8-mers | 0.0604 % of ANNNNAAN 8-mers | 0.0523 % of ANNNNAAN 8-mers | 0.057 % of ANNNNAAN 8-mers |
| AACGGAAA | 0.0561 % of ANNNNAAN 8-mers | 0.0552 % of ANNNNAAN 8-mers | 0.0741 % of ANNNNAAN 8-mers | 0.0561 % of ANNNNAAN 8-mers |
| ACCTCAAT | 0.0202 % of ANNNNAAN 8-mers | 0.0196 % of ANNNNAAN 8-mers | 0.025 % of ANNNNAAN 8-mers | 0.0289 % of ANNNNAAN 8-mers |
| AGATCAAG | 0.0305 % of ANNNNAAN 8-mers | 0.0397 % of ANNNNAAN 8-mers | 0.0273 % of ANNNNAAN 8-mers | 0.0272 % of ANNNNAAN 8-mers |
| ACCCAAAG | 0.0198 % of ANNNNAAN 8-mers | 0.0184 % of ANNNNAAN 8-mers | 0.0203 % of ANNNNAAN 8-mers | 0.0206 % of ANNNNAAN 8-mers |
| AAAGGAAG | 0.0561 % of ANNNNAAN 8-mers | 0.061 % of ANNNNAAN 8-mers | 0.0675 % of ANNNNAAN 8-mers | 0.0702 % of ANNNNAAN 8-mers |
| ATATAAAT | 0.16 % of ANNNNAAN 8-mers | 0.222 % of ANNNNAAN 8-mers | 0.108 % of ANNNNAAN 8-mers | 0.116 % of ANNNNAAN 8-mers |
| ACTTCAAA | 0.0256 % of ANNNNAAN 8-mers | 0.0322 % of ANNNNAAN 8-mers | 0.0336 % of ANNNNAAN 8-mers | 0.0256 % of ANNNNAAN 8-mers |
| AAGCTAAT | 0.0969 % of ANNNNAAN 8-mers | 0.136 % of ANNNNAAN 8-mers | 0.0527 % of ANNNNAAN 8-mers | 0.0644 % of ANNNNAAN 8-mers |
| AGTATAAT | 0.192 % of ANNNNAAN 8-mers | 0.289 % of ANNNNAAN 8-mers | 0.0866 % of ANNNNAAN 8-mers | 0.121 % of ANNNNAAN 8-mers |
| AGAAGAAA | 0.0507 % of ANNNNAAN 8-mers | 0.0685 % of ANNNNAAN 8-mers | 0.055 % of ANNNNAAN 8-mers | 0.0471 % of ANNNNAAN 8-mers |
| ACTTGAAC | 0.0183 % of ANNNNAAN 8-mers | 0.0207 % of ANNNNAAN 8-mers | 0.018 % of ANNNNAAN 8-mers | 0.0314 % of ANNNNAAN 8-mers |
| ATGACAAC | 0.0259 % of ANNNNAAN 8-mers | 0.0207 % of ANNNNAAN 8-mers | 0.0277 % of ANNNNAAN 8-mers | 0.0355 % of ANNNNAAN 8-mers |
| ACGCGAAG | 0.0172 % of ANNNNAAN 8-mers | 0.0121 % of ANNNNAAN 8-mers | 0.0168 % of ANNNNAAN 8-mers | 0.0239 % of ANNNNAAN 8-mers |
| AGCGAAAT | 0.0526 % of ANNNNAAN 8-mers | 0.0627 % of ANNNNAAN 8-mers | 0.0492 % of ANNNNAAN 8-mers | 0.0619 % of ANNNNAAN 8-mers |
| ACTCAAAA | 0.0427 % of ANNNNAAN 8-mers | 0.0339 % of ANNNNAAN 8-mers | 0.046 % of ANNNNAAN 8-mers | 0.0363 % of ANNNNAAN 8-mers |
| ACTTGAAG | 0.0198 % of ANNNNAAN 8-mers | 0.0236 % of ANNNNAAN 8-mers | 0.0273 % of ANNNNAAN 8-mers | 0.0239 % of ANNNNAAN 8-mers |
| ACTCTAAC | 0.013 % of ANNNNAAN 8-mers | 0.015 % of ANNNNAAN 8-mers | 0.0187 % of ANNNNAAN 8-mers | 0.0182 % of ANNNNAAN 8-mers |
| ACGCAAAA | 0.151 % of ANNNNAAN 8-mers | 0.0944 % of ANNNNAAN 8-mers | 0.277 % of ANNNNAAN 8-mers | 0.157 % of ANNNNAAN 8-mers |
| AAACTAAC | 0.0256 % of ANNNNAAN 8-mers | 0.0316 % of ANNNNAAN 8-mers | 0.03 % of ANNNNAAN 8-mers | 0.0289 % of ANNNNAAN 8-mers |
| AGCCCAAT | 0.0168 % of ANNNNAAN 8-mers | 0.019 % of ANNNNAAN 8-mers | 0.0226 % of ANNNNAAN 8-mers | 0.0231 % of ANNNNAAN 8-mers |
| AGGTTAAC | 0.032 % of ANNNNAAN 8-mers | 0.0293 % of ANNNNAAN 8-mers | 0.0324 % of ANNNNAAN 8-mers | 0.0338 % of ANNNNAAN 8-mers |
| ACCGAAAT | 0.0404 % of ANNNNAAN 8-mers | 0.0426 % of ANNNNAAN 8-mers | 0.0437 % of ANNNNAAN 8-mers | 0.0479 % of ANNNNAAN 8-mers |
| AACCCAAC | 0.0103 % of ANNNNAAN 8-mers | 0.0132 % of ANNNNAAN 8-mers | 0.0113 % of ANNNNAAN 8-mers | 0.0182 % of ANNNNAAN 8-mers |
| ACACTAAG | 0.0179 % of ANNNNAAN 8-mers | 0.0219 % of ANNNNAAN 8-mers | 0.0226 % of ANNNNAAN 8-mers | 0.0289 % of ANNNNAAN 8-mers |
